KDM5B inhibitor – Primary screen for KDM5B Histone Demethylases FDH-coupled qHTS; Lysine-specific demethylase 5B (Homo sapiens), Q9UGL1; Potency, µM (series often up to 57.7 µM), most hits filed as inhibitors; KDM5B demethylase, FDH-coupled NADH fluorescence (FDH is formaldehyde dehydrogenase); 2.6% of 220,000 active; active = well fitted inhibition curve with a large enough effect; also: nearly all actives have a fitted effect of over 70% in size
Target sequence (Q9UGL1 whole entry, looked up): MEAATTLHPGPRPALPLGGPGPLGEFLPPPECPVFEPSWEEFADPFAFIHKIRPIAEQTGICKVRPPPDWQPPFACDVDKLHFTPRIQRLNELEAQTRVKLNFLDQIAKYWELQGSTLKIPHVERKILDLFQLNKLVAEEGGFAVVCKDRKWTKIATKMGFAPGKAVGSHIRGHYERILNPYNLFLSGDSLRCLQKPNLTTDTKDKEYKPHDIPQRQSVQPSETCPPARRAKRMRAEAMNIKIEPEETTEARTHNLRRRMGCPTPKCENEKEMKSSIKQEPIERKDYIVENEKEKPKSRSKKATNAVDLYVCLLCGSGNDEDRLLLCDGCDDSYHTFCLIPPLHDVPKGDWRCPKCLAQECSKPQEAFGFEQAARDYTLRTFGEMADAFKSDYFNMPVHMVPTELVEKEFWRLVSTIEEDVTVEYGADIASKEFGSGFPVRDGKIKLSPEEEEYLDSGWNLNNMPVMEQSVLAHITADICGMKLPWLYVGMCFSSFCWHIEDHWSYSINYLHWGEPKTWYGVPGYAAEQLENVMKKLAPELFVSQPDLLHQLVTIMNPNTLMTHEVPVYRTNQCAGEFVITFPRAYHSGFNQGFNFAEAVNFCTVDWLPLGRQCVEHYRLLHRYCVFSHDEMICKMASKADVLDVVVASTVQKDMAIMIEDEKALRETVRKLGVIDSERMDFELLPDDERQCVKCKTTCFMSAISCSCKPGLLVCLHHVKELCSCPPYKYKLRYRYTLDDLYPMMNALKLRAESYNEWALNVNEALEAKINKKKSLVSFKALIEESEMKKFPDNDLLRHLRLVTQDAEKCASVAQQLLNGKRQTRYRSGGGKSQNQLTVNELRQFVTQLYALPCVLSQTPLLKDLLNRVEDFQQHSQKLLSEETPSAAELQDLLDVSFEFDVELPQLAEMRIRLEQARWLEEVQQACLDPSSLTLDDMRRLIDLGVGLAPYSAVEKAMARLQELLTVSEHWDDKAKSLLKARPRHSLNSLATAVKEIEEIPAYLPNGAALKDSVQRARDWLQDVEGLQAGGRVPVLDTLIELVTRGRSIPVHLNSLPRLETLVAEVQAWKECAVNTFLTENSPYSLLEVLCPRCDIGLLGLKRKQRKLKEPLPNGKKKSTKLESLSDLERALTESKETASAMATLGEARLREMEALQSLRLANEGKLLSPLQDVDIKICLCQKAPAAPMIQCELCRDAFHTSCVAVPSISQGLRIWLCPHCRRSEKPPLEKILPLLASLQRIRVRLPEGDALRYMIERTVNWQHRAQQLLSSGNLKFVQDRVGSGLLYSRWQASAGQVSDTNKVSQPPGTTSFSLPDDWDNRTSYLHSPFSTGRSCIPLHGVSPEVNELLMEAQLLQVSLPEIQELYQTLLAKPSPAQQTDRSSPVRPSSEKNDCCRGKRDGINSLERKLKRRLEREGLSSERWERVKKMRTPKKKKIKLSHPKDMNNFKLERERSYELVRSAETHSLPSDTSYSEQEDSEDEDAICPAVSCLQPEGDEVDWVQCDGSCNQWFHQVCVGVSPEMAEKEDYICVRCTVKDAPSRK
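KDM5BΔAP (200 nM final) in 50 mM HEPES pH 7.5, 0.01% Tween-20 was preincubated 10 min at RT with compound over a concentration range. Substrate mix (H3K4me3 12.5 µM, α-KG 25 µM, Fe²⁺, ascorbate, NAD⁺, FDH) was added, and NADH fluorescence change over 30 min gave dose-response curves.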
Large screens that a line does not name were inactive. This is one part of a sample in which hits are shown more often than they occur.

Fc1ccc(CN2CCOC[C@H]2c2ncc(-c3ccc(Cl)s3)[nH]2)cc1	none
Cc1nn(-c2cc(N3CCN(C(=O)C(C)(C)C)CC3)ccc2[N+](=O)[O-])c(=O)c2ccccc12	none
O=C(OCc1nc2ccccc2o1)c1ccc(CO)cc1	none
COCC(=O)N(C1CCOCC1)C1CCN(S(=O)(=O)c2cccnc2)CC1	none
O=C(Cn1ccn2nc(-c3ccc(F)cc3)c(CO)c2c1=O)Nc1ccc(Cl)cc1F	KDM5B inhibitor 32µM
CC(=O)N1CCC(C(=O)Nc2ccc(Cl)cc2)CC1	none
CC(C)=CC(=O)NC(C)c1cc(C)sc1C (centres undefined)	none
Cc1cccc(CN2CCCC3(CCN(C(=O)c4ccc(=O)[nH]c4)C3)C2=O)c1 (centres undefined)	KDM5B inhibitor 13µM
Cc1ccc(NC(=O)N2CCCN(S(C)(=O)=O)C(c3ccccc3)CC(=O)NCC2)cc1C (centres undefined)	none
COc1ccc(-c2ccnc3nc(C4CCC4)nn23)cc1	none
Cc1nc(-c2cccc(Cl)c2)n(CC(=O)Nc2ccc3c(c2)OCO3)c(=O)c1CCO	none
Cn1cnc2ccc(Nc3ccccc3)nc2c1=O	none
Cc1ccc(C(=O)NCCCN2CCCC2)cc1	none
Cc1sc2ncnc(N3CCOCC3)c2c1-c1ccc(F)cc1	none
COCCCNC(=O)c1c(C)noc1-c1cc(OC)c(OC)c(OC)c1	KDM5B inhibitor 32µM
O=C(O)COc1ccc(-c2nccc3c2C(=O)N(Cc2ccccc2)CC(COc2ccc(Cl)cc2)O3)cc1 (centres undefined)	none
CONC(=O)c1ccc2c(c1)NC(=O)CS2	none
C/C(=N/Nc1ccc(S(N)(=O)=O)cc1[N+](=O)[O-])c1ccccc1Cl	none
CN1CCN(Cc2ccc(Nc3ncc(-c4cncnc4)c4c3OCC4)cc2)CC1	none
COc1ccc(CN2CCCCCNC(=O)CC2c2ccccc2)cc1Cn1ccnc1 (centres undefined)	none
COc1ccccc1C(=O)NCc1nnc2cc(-c3nc(C)no3)ccn12	KDM5B inhibitor 10µM
CN1CCN(c2cc(=O)c3ccnc(-c4ccc(CO)cc4)c3o2)CC1	KDM5B inhibitor 35.5µM
COc1ccccc1-c1nc(-c2c(C)noc2C)cc2[nH]c(C)cc12	none
COc1ccc(-c2[nH]ncc2CNc2cc(C3CC(O)C3)nc(C)n2)cc1 (centres undefined)	none
O=C(O)C/C(=C/c1cccs1)c1nc2ccccc2s1	none
CC1CCc2nc(NC(=O)Cc3n[nH]c(=O)c4ccccc34)sc2C1 (centres undefined)	none
COc1ncccc1-c1cnc2[nH]cc(CC(N)=O)c2c1	KDM5B inhibitor 32µM
CC(=O)c1c(C)nn(CCC(=O)N[C@@H]2CCNC[C@H]2O)c1C	none
COc1cc(C#N)cc(Cl)c1O	none
CCCS(=O)(=O)NC[C@@H]1C=C(C)[C@H](Cc2nnc(-c3ccccc3F)o2)C[C@H]1C(C)C	none
O=C1NC2(CCCCCC2)NN1c1ccc(Br)cc1	none
O=C(CCNc1c(-c2cccc(F)c2)nc2cnccn12)N1CCCC1	KDM5B inhibitor 28µM
c1ccc(-c2noc(-c3cncnc3Nc3ccc4c(c3)OCCO4)n2)cc1	none
CC(=O)NC(C)(C)C(=O)NCCC(c1ccccc1)c1ccccc1	none
CCCCNC(=O)c1ccccc1NC(=O)Cn1cnc2c1c(=O)n(C)c(=O)n2C	none
Cc1ccc(OC(=O)N2CCC(Oc3ccc4c(cnn4CCC(=O)O)c3)CC2)cc1	none
CC(=O)NCCC12CC3CC(CC(C3)C1)C2	none
O=C(NCc1ccc2c(c1)OCO2)c1ccc(-c2ccc(N3CCSCC3)nc2)cc1	KDM5B inhibitor 28µM
COc1ccc(CCNC(=O)Cn2c(=O)nc(-c3ccccc3F)c3cc(Cl)ccc32)cc1OC	none
Cc1ccc(C)c(-c2[nH]ncc2CN2CCCC(CO)(CCc3ccccc3)C2)c1 (centres undefined)	none
COc1ccc(-c2cc(N3CCN(C(=O)c4ccc(C)cc4C)CC3)n[nH]2)cc1	none
COc1ncccc1-c1nc(-c2c(C)noc2C)cc2[nH]c(C)cc12	none
COc1ccc(C(=O)N2CCN(c3cc(-c4ccc(Cl)cc4)[nH]n3)CC2)cc1F	none
CCOc1ccccc1C(=O)NC1CCN(c2cc(-c3ccc(Cl)cc3)[nH]n2)CC1	none
CCC(=O)Nc1cc(C)c(O)c(-c2nc3ccccc3o2)c1	none
O=[S+]1([O-])NCC2(CCCN(Cc3ccc(C(F)(F)F)cc3)C2)Nc2ccccc21 (centres undefined)	none
Cc1ccc(C(=O)NCCN2CCCC2)cc1	none
Cc1ccc(C)c(N2CC(C(=O)OCC(=O)c3ccc(Br)cc3)CC2=O)c1 (centres undefined)	none
O=C(NCCc1ccc(Cl)cc1)c1nc(-c2ccc(Cl)cc2Cl)c2cnccn12	KDM5B inhibitor 56µM
Cc1ccccc1-c1nnn(CC(=O)Nc2ccc(Cl)c(S(=O)(=O)N3CCOCC3)c2)n1	none
COc1ccc(CN2CC3=C(C2=O)C(c2ccc(C)cc2)NC(=O)N3)cc1 (centres undefined)	none
COCCN1C(=O)C(=O)/C(=C(/O)c2ccc(OCC(C)C)cc2C)C1c1cccnc1 (centres undefined)	none
COc1ccccc1CC(=O)NC1CCN(c2cc(-c3ccccc3)[nH]n2)C1 (centres undefined)	KDM5B inhibitor 16µM
O=C(CSc1ccc(Cl)cc1)N[C@@H]1COCC[C@@H]1OCC1CC1	none
O=C(OCc1ccc(-c2ccccc2)cc1)c1cnccn1	none
O=c1c2c(n(Cc3cccnc3)n1CCc1ccccc1)CN(CC1CCOC1)CC2 (centres undefined)	KDM5B inhibitor 35µM
Fc1ccc(-c2ccc3ncc(Nc4cc(F)cc(N5CCOCC5)c4)n3n2)cc1	none
CC(C)C(NC(=O)c1ccccc1Cl)C(C)C	none
N#Cc1ccc(C(=O)N2CCN(c3oc(C4CC4)nc3C#N)CC2)cc1	none
CC(=O)CC1(C(C#N)C#N)C(=O)Nc2ccccc21 (centres undefined)	none
CC(C)(C)OC(=O)N1CCN(C(C(=O)O)c2c[nH]c3ccc(OCC#N)cc23)CC1 (centres undefined)	none
CN1Cc2cccn2CC1CNC(=O)c1cc(CN2CCOCC2)on1 (centres undefined)	KDM5B inhibitor 17.8µM
Cc1noc(C)c1Cn1cc2c3c(cccc31)[C@H](CC(C)C)N[C@H](C(=O)NCC1CC1)C2	KDM5B inhibitor 32µM
Cc1nc(NCCCNC2CCCCC2)c2cnn(C)c2n1	none
O=C(c1cc(-c2cccs2)[nH]n1)N1CCc2c(nc3cc(-c4ccccc4)[nH]n3c2=O)C1	KDM5B inhibitor 31.6µM
CCOc1cc(S(=O)(=O)N(CCO)CCO)ccc1Br	none
Cn1ncc2c(NCCc3cn4ccccc4n3)nc(C3CCCC3)nc21	KDM5B inhibitor 20µM
COc1ccc2cc(C(=O)Nc3ccccn3)c(C)nc2c1	none
CC1CCCN(CCCNC(=O)CN2C(=O)CCn3nc(-c4cn(C)c5ccccc45)cc32)C1 (centres undefined)	none
COc1ccccc1NS(=O)(=O)c1ccc2oc(SCCOc3ccc(F)cc3)nc2c1	none
COc1ccc2[nH]c3c(c2c1)CCNC31CCN(C(=O)c2cnc(C)cn2)CC1	none
Cc1ccc(-c2cc(-c3ccc(C)c(C)c3)n(-c3ccc(C)c(C)c3)n2)cc1C	none
Cc1ccccc1OCc1nnc(SCc2ccc(Cl)c(Cl)c2)n1C	none
CCCN1CCN(CCNC(=O)Nc2cc(OC)cc(OC)c2)CC1	none
Cc1c(C)n(-c2ccc(Cl)cc2)c2ncn(CC(=O)NC(C)c3ccccc3)c(=O)c12 (centres undefined)	none
